Screening data deposited in PubChem BioAssay by National Center for Advancing Translational Sciences (NCATS).
The list is not random: actives were taken first. Their share in the collection is about 6%.
D1 agonist = human D1 receptor agonism; P21728; HEK293 T-REx D1 cells, calcium flux, agonist mode; activation, % at 2 µM; 360,000 compounds, 1% hits; AID 504660; in the data active = activation above about 30%
Target sequence (P21728 whole entry, looked up): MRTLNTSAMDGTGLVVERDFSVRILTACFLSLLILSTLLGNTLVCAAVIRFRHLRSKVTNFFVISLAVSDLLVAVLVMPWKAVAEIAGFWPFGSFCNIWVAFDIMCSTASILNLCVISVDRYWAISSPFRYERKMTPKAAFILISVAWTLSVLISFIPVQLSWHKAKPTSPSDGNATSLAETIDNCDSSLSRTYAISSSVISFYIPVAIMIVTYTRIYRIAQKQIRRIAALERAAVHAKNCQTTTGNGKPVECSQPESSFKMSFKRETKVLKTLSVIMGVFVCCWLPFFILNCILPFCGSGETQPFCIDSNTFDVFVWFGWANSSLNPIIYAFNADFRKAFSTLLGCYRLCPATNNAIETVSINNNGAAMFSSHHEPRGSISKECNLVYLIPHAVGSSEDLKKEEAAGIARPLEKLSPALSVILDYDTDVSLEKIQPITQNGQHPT
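Inducible HEK293 T-REx D1 cells, force-coupled to calcium signalling, were plated at 4000 cells/well with tetracycline and held overnight at 30 C. After no-wash calcium dye loading, compound-evoked calcium rise over 180 s flagged agonists.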
Chronic BCR inh = chronic active BCR signaling inhibition. ABC-DLBCL IkBa-CBG/CBR reporter, luminescence ratio, 4 h. Potency, µM (doses to about 46.1 µM), actives largely listed as inhibitors. AID 493014. 340,000 compounds, 0.05% hits; active = well fitted inhibition curve with a large enough effect in the signal ratio, with a control signal flat, not every such curve was filed as active; inconclusive = small, poorly fitted or top-dose-only effect, or effect the other way, or a change in a side signal; the % refers to the signal ratio
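TMD8 human ABC-DLBCL cells with doxycycline-inducible IκBα–green luciferase fusion and unfused red luciferase, in 0.5% FBS medium; compounds up to 46 uM, 4 h at 37C. Green/red luminescence ratio, filter-overlap corrected, fitted to concentration-response curves.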
D1 PAM = human D1 dopamine receptor positive modulation; HEK293 TREx D1 cells, calcium flux, dopamine EC20 potentiation; potentiation, % at 10 µM; P21728; 360,000 compounds, 0.036% hits; in the data active = potentiation above about 30%
DRD3 agonist = agonists of human D3 dopamine receptor | P35462 | D3R DiscoveRx beta-arrestin cells, luminescence, 90 min | max activation, % | 410,000 compounds, 0.58% hits | AID 652048; in the data active = max activation above about 30%
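Agonist-mode cell screen: cells plated at 1500/well and incubated overnight at 37 °C, then exposed to library compounds for 90 min at 37 °C. Detection reagent was added for 30–60 min at room temperature, and luminescence was read.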
D1 antagonist = human D1 dopamine receptor antagonism; P21728; HEK293 TREx D1 cells, calcium flux, dopamine EC80; hits give low values; activity change, negative = inhibition, % at 10 µM; 360,000 compounds, 3.2% hits; AID 504652; in the data active = activity change below about -30%
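Using tetracycline-induced force-coupled D1 Hek293 cells and a calcium dye, signals were followed for 180 s after compound, then for 180 s after EC80 dopamine, to detect inhibitors.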
D3 antag = D3 dopamine receptor (human) antagonism | P35462 | D3R cells, DiscoveRx beta-arrestin luminescence, antagonist mode; hits give low values | max response, negative = inhibition, % | 360,000 compounds, 2.5% hits | AID 652054; in the data active = max response below about -50%; inconclusive = no clear call, values can overlap the other calls
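Cells expressing the human receptor were seeded at 1500 cells/well, incubated overnight at 37 degrees C in 5% CO2, then exposed to library compounds with dopamine controls for 90 minutes at 37 degrees C before luminescent detection.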
Numbers stand for hits; n = inactive; u = inconclusive; x = no result shown; ! = a repeat was not active.

SMILES	D1 agonist	Chronic BCR inh	D1 PAM	DRD3 agonist	D1 antagonist	D3 antag
C[C@H](NC(=O)c1nc[nH]c1C(=O)NC1CCN(C(=O)OC(C)(C)C)CC1)C(=O)OCc1ccccc1	n	u	n	33.6	n	n
CCCCC1=CC2=CC(=O)C(C)(OC(=O)CC)C(=O)C2=CN1c1ccc(OC)cc1 (stereo not given)	n	n	n	n	n	n
COc1ccc(C(C)(NC(C)=O)c2nc(/C=C/c3ccccc3)cs2)cc1 (stereo not given)	x	x	x	n	x	n
Cc1cc(C)c(/C=C/c2onc(C)c2S(=O)(=O)N2CCC(C(=O)NCc3ccco3)CC2)c(C)c1	n	x	n	n	n	x
CCN(CC)Cc1c(O)ccc2c1O/C(=C\C=C\c1ccccc1)C2=O	48.8	n	n	n	n	n
COc1ccc(OC)c(CCNc2ncnc3onc(-c4ccc(F)cc4)c23)c1	33.3	x	n	n	-32.4	x
COc1cccc(NC(=O)CSc2nnc(NC(=O)C3CC3)s2)c1	n	n	n	n	n	-57.4
O=C(O)C1OC(Oc2cc3oc(-c4ccccc4)cc(=O)c3c(O)c2O)C(O)C(O)C1O (stereo not given)	n	u	n	32	n	n
O=C(CCCn1c(=O)[nH]c2ccccc2c1=O)N1CCN(c2ccccc2)CC1	n	n	n	n	-37	x
Cn1cccc1/C=N/n1c(-c2ccccc2)n[nH]c1=S	n	n	n	n	n	-98
COc1ccc(C(C)(C)C)cc1S(=O)(=O)N1CCC(C(N)=O)CC1	n	u	n	n	n	-52
COc1ccccc1CNS(=O)(=O)c1ccc(-n2cnnn2)c(C)c1	n	n	n	n	-30.7	n
COC(=O)c1ccc(C)c(NC(=O)c2ccc(CN3CCc4ccccc4C3)cc2)c1	n	n	n	n	n	-92.2
Cc1cccc(CSCc2ccc(C(=O)NCCc3ccccc3)o2)c1	n	u	n	n	-79	x
O=C(Nc1ccccc1Oc1ccccc1)c1cc([N+](=O)[O-])ccc1Cl	n	u	n	n	n	n
COc1ccc2c(c1)c1c(c(=O)n(Cc3ccccc3)c(=O)n1Cc1ccc(C)cc1)n2C	n	x	n	n	n	x
FC(F)(F)c1cccc(NC(=S)N2CCN(c3cccc(C(F)(F)F)c3)CC2)c1	n	n	n	n	n	n
Cn1nc(C(F)(F)F)c2cc(C(=O)Nc3ccc(C(F)(F)F)cc3)sc21	n	n	n	n	-45	n
N#C/C(=C/c1ccc(Sc2nc3ccccc3[nH]2)o1)c1cccc(F)c1	n	u	n	n	n	n
Cc1cc(C)n(C(=O)CCCC(=O)n2nc(C)cc2C)n1	n	n	n	n	-32	n
Cc1noc(C)c1COc1ccccc1C(=O)N(C)Cc1ccc(F)cc1	n	n	n	n	n	n
COc1ccc(OC)c(C2/C(=C(/O)c3ccccc3)C(=O)C(=O)N2Cc2ccco2)c1 (stereo not given)	n	n	n	n	n	n
CCOC(=O)C1CCN(C(=O)C2CCN(C3=NS(=O)(=O)C(c4ccc(C)cc4)=C3CC)CC2)CC1	n	x	n	n	n	x
CCOC(=O)c1cccc(NC(=O)CCc2nc(-c3ccc(C)cc3)no2)c1	31	n	n	n	n	n
Cc1ccc(-c2nnc(COC(=O)c3cc(=O)[nH]c4ccccc34)o2)cc1	n	n	n	n	-85.4	n
SMILES	D1 agonist	Chronic BCR inh	D1 PAM	DRD3 agonist	D1 antagonist	D3 antag
Cc1ccccc1-c1cc2nc(Oc3cccc(F)c3)n(C)c(=O)c2s1	x	x	x	n	x	n
COc1ccc(/C(C)=N/Nc2cccc(C(=O)O)c2)cc1OC	n	u	n	n	n	n
COc1ccc(NC(=O)C2CCC(CNS(=O)(=O)c3ccc(Br)s3)CC2)cc1OC (stereo not given)	n	x	n	n	n	x
CCN(CC)CCNC(=O)c1[nH]c2ccc(OCc3ccccc3)cc2c1C	126	n	n	n	-64	-86
CN(C)c1ccc(CNC(=O)C2CCN(S(=O)(=O)c3ccc4[nH]c(=O)ccc4c3)CC2)cc1	n	x	n	n	-41	x
OC(CNCCc1ccc(C(F)(F)F)cc1)COc1ccc2ccccc2c1 (stereo not given)	105.8	u	n	n	n	n
Cc1c(C(=O)NCc2ccccc2C(F)(F)F)sc(=O)n1Cc1ccc(Cl)c(Cl)c1	x	x	x	n	x	n
